# Test results taken from PubChem BioAssay (NCATS).
# Inconclusive results are not listed. Where a call stands in place of a potency, no number is given. Values without a mark were called inactive. Calls of active or inactive are those of the source. Calls follow the shape of the full dose curve.
# Assay: Cytotoxicity counterscreen for inhibitors of SARS-CoV-2 cell entry (AID 1645845); also: nearly all actives have a fitted effect of over 50% in size
# Settings: cell viability (SARS-CoV-2 entry assay cells); series mostly up to 57.1 µM; activity change, negative = cytotoxicity: at the top concentration
# Outline: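 Expi293F/hACE2 cells seeded overnight; cpd pin-transferred in DMSO, 1 h preincubation, + media, 48 h 37 C 5% CO2; ATPLite 1step luminescence; normalized to cells and no cells.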
# Potency is read from the fitted curve at half-maximal effect.
Compound,"activity change, negative = cytotoxicity [%]",outcome,Potency
CN1CCC[C@@H]1Cc1c[nH]c2ccc(CCS(=O)(=O)c3ccccc3)cc12,-5.98,–,–
Cc1ccccc1C(OCCN(C)C)c1ccccc1 (centres undefined),3.09,–,–
COC(=O)N[C@H](C(=O)N[C@@H](Cc1ccccc1)[C@@H](O)CN(Cc1ccc(-c2ccccn2)cc1)NC(=O)[C@@H](NC(=O)OC)C(C)(C)C)C(C)(C)C,–,inactive,–
CN1CCN(C(c2ccccc2)c2ccccc2)CC1,–,inactive,–
OC(CCN1CCCC1)(c1ccccc1)C1CCCCC1 (centres undefined),-4.86,–,–
Nc1nnc(-c2cccc(Cl)c2Cl)c(N)n1,–,–,inactive
CCCCc1oc2ccccc2c1C(=O)c1cc(I)c(OCCN(CC)CC)c(I)c1,–,–,inactive
C[C@H]1[C@H](NC(=O)/C(=N/OC(C)(C)C(=O)O)c2csc(N)n2)C(=O)N1S(=O)(=O)O (stereo in doubt),–,inactive,–
CC(c1cc2ccccc2s1)N(O)C(N)=O (centres undefined),–,inactive,–
OCCN1CCN(CCCN2c3ccccc3Sc3ccc(Cl)cc32)CC1,–,–,28.2 µM (active)
CC[C@@]1(O)C(=O)OCc2c1cc1n(c2=O)Cc2cc3c(CN(C)C)c(O)ccc3nc2-1,-35.1,–,–
CCCN(CCc1cccs1)[C@H]1CCc2c(O)cccc2C1,3.82,–,–
COC1=CC(=O)C[C@@H](C)[C@]12Oc1c(Cl)c(OC)cc(OC)c1C2=O,-20.7,–,–
Cc1ccccc1N1C(=O)c2cc(S(N)(=O)=O)c(Cl)cc2NC1C (centres undefined),–,inactive,–
CO[C@H]1C=CO[C@@]2(C)Oc3c(C)c(O)c4c(O)c(c(/C=N/N5CCN(C)CC5)c(O)c4c3C2=O)NC(=O)/C(C)=C\C=C[C@H](C)[C@H](O)[C@@H](C)[C@@H](O)[C@@H](C)[C@H](OC(C)=O)[C@@H]1C,4.77,–,–
CCOC(=O)C1=C(C)NC(C)=C(C(=O)OC)C1c1cccc(Cl)c1Cl (centres undefined),–,inactive,–
COc1cc2c(N3CCN(C(=O)Nc4ccc(OC(C)C)cc4)CC3)ncnc2cc1OCCCN1CCCCC1,–,inactive,–
C[C@H]1c2cccc(O)c2C(O)=C2C(=O)[C@]3(O)C(O)=C(C(N)=O)C(=O)[C@@H](N(C)C)[C@@H]3[C@@H](O)[C@@H]21,-4.83,–,–
CS(=O)(=O)CCNCc1ccc(-c2ccc3ncnc(Nc4ccc(OCc5cccc(F)c5)c(Cl)c4)c3c2)o1,–,–,inactive
O=P(O)(O)C(O)(Cc1cccnc1)P(=O)(O)O,–,–,inactive

Compound,"activity change, negative = cytotoxicity [%]",outcome,Potency
C#Cc1cccc(Nc2ncnc3cc(OCCOC)c(OCCOC)cc23)c1,–,–,inactive
CNCCCN1c2ccccc2CCc2ccccc21,-9.34,–,–
CN1CCN(C2=Nc3ccccc3Oc3ccc(Cl)cc32)CC1,–,inactive,–
COc1ccc(-c2cc(=S)ss2)cc1,-27.7,–,–
CCc1nc(N)nc(N)c1-c1ccc(Cl)cc1,–,–,14.1 µM (active)
C[C@@H]1CC(=O)NN=C1c1ccc(NN=C(C#N)C#N)cc1,-16.5,–,–
C#C[C@]1(O)CC[C@H]2[C@@H]3CCC4=Cc5oncc5C[C@]4(C)[C@H]3CC[C@@]21C,-20.5,–,–
CNS(=O)(=O)CCc1ccc2[nH]cc(C3CCN(C)CC3)c2c1,–,inactive,–
CC(C)NCC(O)COc1ccc(CCOCC2CC2)cc1 (centres undefined),–,–,inactive
CO[C@@]12[C@H](COC(N)=O)C3=C(C(=O)C(C)=C(N)C3=O)N1C[C@@H]1N[C@@H]12,–,–,inactive
Cc1nc2n(c(=O)c1CCN1CCC(c3noc4cc(F)ccc34)CC1)CCC[C@H]2O,–,inactive [at 27.1 µM],–
O=C(O)CCCc1ccccc1,-4.98,–,–
CCCN(CCC)S(=O)(=O)c1ccc(C(=O)O)cc1,–,inactive,–
CC(=O)O[C@@]12CO[C@@H]1C[C@H](O)[C@@]1(C)C(=O)[C@H](O)C3=C(C)[C@@H](OC(=O)[C@H](O)[C@@H](NC(=O)OC(C)(C)C)c4ccccc4)C[C@@](O)([C@@H](OC(=O)c4ccccc4)[C@H]21)C3(C)C,–,–,8.91 µM (active)
CC1(C)S[C@@H]2[C@H](NC(=O)[C@H](N)c3ccccc3)C(=O)N2[C@H]1C(=O)O,–,inactive,–
Cc1ccc(C)c(OCCCC(C)(C)C(=O)O)c1,–,–,inactive
CNCCCC1c2ccccc2C=Cc2ccccc21,-12.9,–,–
O=C1[C@H](CC[C@H](O)c2ccc(F)cc2)[C@@H](c2ccc(O)cc2)N1c1ccc(F)cc1,–,–,inactive
CN1C(=O)CC(C)(c2ccccc2)C1=O (centres undefined),1.48,–,–
